# Assay results from publication PMC5540273 (PLoS ONE, 2017).
# “And” between values parts separate entries of the source, which are not always exact repeats. Equal values may be shown once. Read-outs that look alike come from different tables or passages of the source.
# Experiments:
# [1] = tested on: ERBB2; conditions: n = 1
# [2] = tested on: ERBB3; conditions: concentration: 1 μM, replicates: in singlicate; n = 1
# [3] = tested on: ERBB4; conditions: n = 1
# [4] = tested on: T1, ERK1; conditions: concentration: 1 μM, replicates: in singlicate; n = 1
# T1 construct: gene MAPK3
# [5] = tested on: T2, ERK2; conditions: concentration: 1 μM, replicates: in singlicate; n = 1
# T2 construct: gene MAPK1
# [6] = tested on: T3, ERK3; conditions: n = 1
# T3 construct: gene MAPK6
# [7] = tested on: T4, ERK4; conditions: n = 1
# T4 construct: gene MAPK4
# [8] = tested on: T5, ERK5; conditions: concentration: 1 μM, replicates: in singlicate; n = 1
# T5 construct: gene MAPK7
# [9] = tested on: T6, ERK8; conditions: concentration: 1 μM, replicates: in singlicate; n = 1
# T6 construct: gene MAPK15
# [10] = tested on: ERN1; conditions: n = 1
# [11] = tested on: T7, FAK; conditions: concentration: 1 μM, replicates: in singlicate; n = 1
# T7 construct: gene PTK2
# [12] = tested on: FER; conditions: n = 1
# [13] = tested on: FES; conditions: concentration: 1 μM, replicates: in singlicate; n = 1
# [14] = tested on: FGFR1; conditions: concentration: 1 μM, replicates: in singlicate; n = 1
# [15] = tested on: FGFR2; conditions: concentration: 1 μM, replicates: in singlicate; n = 1
# [16] = tested on: FGFR3; conditions: n = 1
# [17] = tested on: FGFR4; conditions: n = 1
# [18] = tested on: FGR; conditions: n = 1
# [19] = tested on: FLT1; conditions: n = 1
# [20] = tested on: FLT3-autoinhibited; conditions: concentration: 1 μM, replicates: in singlicate; n = 1
# [21] = concentration: 1 μM, replicates: in singlicate
# [22] = concentration: 1 μM,replicates: in singlicate, 1 µM
# 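Further: KINOMEscan kinase panel screen.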
smiles,measurement,setting,value
Cc1ccc(NC(=O)Nc2cc(C(C)(C)C)nn2-c2ccccc2)cc1 [GSK1014915],%Inh,[1]; [21],36%
same,%Inh,[2],10%
same,%Inh,[3]; [21],0%
same,%Inh,[4],0%
same,%Inh,[5],0%
same,%Inh,[6]; [21],7%
same,%Inh,[7]; [21],26%
same,%Inh,[8],0%
same,%Inh,[9],52%
same,%Inh,[10]; [21],0%
same,%Inh,[11],0%
same,%Inh,[12]; [21],20%
same,%Inh,[13],0%
same,%Inh,[14],6%
same,%Inh,[15],25%
same,%Inh,[16]; [21],16%
same,%Inh,[17]; [21],15%
same,%Inh,[18]; [21],18%
same,%Inh,[19]; [21],33%
same,%Inh,[20],38%
O=C(Nc1n[nH]c2cc(-c3cccc(F)c3F)ccc12)C1CC1 [SB-733894],%Inh,[1]; [21],0%
same,%Inh,[2],0%
same,%Inh,[3]; [21],27%
same,%Inh,[4],0%
same,%Inh,[5],0%
same,%Inh,[6]; [21],0%
same,%Inh,[7]; [21],0%
same,%Inh,[8],11%
same,%Inh,[9],28%
same,%Inh,[10]; [21],5%
same,%Inh,[11],3%
same,%Inh,[12]; [21],0%
same,%Inh,[13],53%
same,%Inh,[14],0%
same,%Inh,[15],0%
same,%Inh,[16]; [21],0%
same,%Inh,[17]; [21],0%
same,%Inh,[18]; [21],61%
same,%Inh,[19]; [21],0%
same,%Inh,[20],12%
CCCc1ccc(S(=O)(=O)NC2CCN(c3ccnc(Nc4ccc(F)cc4)n3)C2)cc1 (stereo not shown) [GSK1379715],%Inh,[1]; [21],7%
same,%Inh,[2],1%
same,%Inh,[3]; [21],25%
same,%Inh,[4],0%
same,%Inh,[5],18%
same,%Inh,[6]; [21],0%
same,%Inh,[7]; [21],13%
same,%Inh,[8],0%
same,%Inh,[9],15%
same,%Inh,[10]; [21],0%
same,%Inh,[11],0%
same,%Inh,[12]; [21],0%
same,%Inh,[13],0%
same,%Inh,[14],0%
same,%Inh,[15],0%
same,%Inh,[16]; [21],2%
same,%Inh,[17]; [21],11%
same,%Inh,[18]; [21],23%
same,%Inh,[19]; [21],18%
same,%Inh,[20],0%
O=C1NC(=O)C(N2CCc3ccccc32)=C1c1ccccc1Cl [SB-373598],%Inh,[1]; [21],26%
same,%Inh,[2],0%
same,%Inh,[3]; [21],0%
same,%Inh,[4],17%
same,%Inh,[5],0%
same,%Inh,[6]; [21],23%
same,%Inh,[7]; [21],11%
same,%Inh,[8],0%
same,%Inh,[9],0%
same,%Inh,[10]; [21],13%
same,%Inh,[11],0%
same,%Inh,[12]; [21],34%
same,%Inh,[13],15%
same,%Inh,[14],7%
same,%Inh,[15],15%
same,%Inh,[16]; [21],33%
same,%Inh,[17]; [21],9%
same,%Inh,[18]; [21],21%
same,%Inh,[19]; [21],6%
same,%Inh,[20],0%
Cc1cccc(-c2nc(Nc3ccncc3)c3ccccc3n2)n1 [GW855857],%Inh,[1]; [21],7%
same,%Inh,[2],43%
same,%Inh,[3]; [21],0%
same,%Inh,[4],0%
same,%Inh,[5],9%
same,%Inh,[6]; [21],0%
same,%Inh,[7]; [21],7%
same,%Inh,[8],30%
same,%Inh,[9],17%
same,%Inh,[10]; [21],0%
same,%Inh,[11],31%
same,%Inh,[12]; [21],0%
same,%Inh,[13],13%
same,%Inh,[14],5%
same,%Inh,[15],7%
same,%Inh,[16]; [21],2%
same,%Inh,[17]; [21],6%
same,%Inh,[18]; [21],31%
same,%Inh,[19]; [21],0%
same,%Inh,[20],0%
Cc1nnc(-c2ccc3occ(-c4ccc(S(C)=O)cc4)c3c2)[nH]1 (stereo not shown),%Inh,[1]; [21],16%
same,%Inh,[2],6%
same,%Inh,[3]; [21],5%
same,%Inh,[4],0%
same,%Inh,[5],8%
same,%Inh,[6]; [21],13%
same,%Inh,[7]; [21],0%
same,%Inh,[8],0%
same,%Inh,[9],0%
same,%Inh,[10]; [21],35%
same,%Inh,[11],0%
same,%Inh,[12]; [21],0%
same,%Inh,[13],14%
same,%Inh,[14],0%
same,%Inh,[15],0%
same,%Inh,[16]; [21],0%
same,%Inh,[17]; [21],3%
same,%Inh,[18]; [21],19%
same,%Inh,[19]; [21],0%
same,%Inh,[20],31%
CSc1nn2c(=O)cc(N3CCOCC3)nc2n1Cc1cccc(C(F)(F)F)c1C [GSK2363608],%Inh,[1]; [22],0% and 10%
same,%Inh,[2],0%
same,%Inh,[3]; [22],28% and 37%
same,%Inh,[4],0%
same,%Inh,[5],0%
same,%Inh,[6]; [22],7% and 0%
same,%Inh,[7]; [22],54% and 22%
same,%Inh,[8],0%
same,%Inh,[9],0%
same,%Inh,[10]; [22],3% and 1%
same,%Inh,[11],0%
same,%Inh,[12]; [22],25% and 1%
same,%Inh,[13],0%
same,%Inh,[14],0%
same,%Inh,[15],0%
same,%Inh,[16]; [22],17% and 4%
same,%Inh,[17]; [22],5% and 14%
same,%Inh,[18]; [22],31% and 32%
same,%Inh,[19]; [22],26% and 10%
same,%Inh,[20],0%
Cl.Oc1ccc(-c2nc(-c3ccccc3)[nH]c2-c2ccncc2)cc1 [SB-428218],%Inh,[1]; [21],57%
same,%Inh,[2],31%
same,%Inh,[3]; [21],27%
same,%Inh,[4],0%
same,%Inh,[5],0%
same,%Inh,[6]; [21],0%
same,%Inh,[7]; [21],16%
same,%Inh,[8],38%
same,%Inh,[9],0%
same,%Inh,[10]; [21],0%
same,%Inh,[11],0%
same,%Inh,[12]; [21],0%
same,%Inh,[13],17%
same,%Inh,[14],0%
same,%Inh,[15],4%
same,%Inh,[16]; [21],0%
same,%Inh,[17]; [21],9%
same,%Inh,[18]; [21],62%
same,%Inh,[19]; [21],0%
same,%Inh,[20],0%
O=c1cc(N2CCOCC2)nc2n(Cc3cccc(Cl)c3Cl)ccn12 [GSK2286295],%Inh,[1]; [21],0%
same,%Inh,[2],0%
same,%Inh,[3]; [21],0%
same,%Inh,[4],0%
same,%Inh,[5],6%
same,%Inh,[6]; [21],0%
same,%Inh,[7]; [21],27%
same,%Inh,[8],0%
same,%Inh,[9],2%
same,%Inh,[10]; [21],0%
same,%Inh,[11],0%
same,%Inh,[12]; [21],12%
same,%Inh,[13],12%
same,%Inh,[14],0%
same,%Inh,[15],0%
same,%Inh,[16]; [21],5%
same,%Inh,[17]; [21],12%
same,%Inh,[18]; [21],16%
same,%Inh,[19]; [21],26%
same,%Inh,[20],0%
Cl.NC(=O)c1cccc(Nc2nccc(Nc3ccc(Oc4cccc(Cl)c4)c(Cl)c3)n2)c1 [GW659008],%Inh,[1]; [21],79%
same,%Inh,[2],82%
same,%Inh,[3]; [21],55%
same,%Inh,[4],3%
same,%Inh,[5],0%
same,%Inh,[6]; [21],15%
same,%Inh,[7]; [21],0%
same,%Inh,[8],61%
same,%Inh,[9],0%
same,%Inh,[10]; [21],19%
same,%Inh,[11],0%
same,%Inh,[12]; [21],9%
same,%Inh,[13],0%
same,%Inh,[14],18%
same,%Inh,[15],0%
same,%Inh,[16]; [21],0%
same,%Inh,[17]; [21],0%
same,%Inh,[18]; [21],52%
same,%Inh,[19]; [21],36%
same,%Inh,[20],0%
COc1cccc(-c2cc(-c3c[nH]nc3-c3ccccn3)ccn2)c1 [GW680338],%Inh,[1]; [21],5%
same,%Inh,[2],17%
same,%Inh,[3]; [21],0%
same,%Inh,[4],4%
same,%Inh,[5],0%
same,%Inh,[6]; [21],16%
same,%Inh,[7]; [21],8%
same,%Inh,[8],0%
same,%Inh,[9],0%
same,%Inh,[10]; [21],0%
same,%Inh,[11],0%
same,%Inh,[12]; [21],0%
same,%Inh,[13],9%
same,%Inh,[14],0%
same,%Inh,[15],0%
same,%Inh,[16]; [21],1%
same,%Inh,[17]; [21],6%
same,%Inh,[18]; [21],19%
same,%Inh,[19]; [21],3%
same,%Inh,[20],0%
Cc1cc(N2Cc3ccccc3C2)nc(Nc2ccc(S(=O)(=O)N3CCOCC3)cc2)n1.Cl [GSK1669917],%Inh,[1]; [21],0%
same,%Inh,[2],0%
same,%Inh,[3]; [21],26%
same,%Inh,[4],0%
same,%Inh,[5],0%
same,%Inh,[6]; [21],0%
same,%Inh,[7]; [21],19%
same,%Inh,[8],0%
same,%Inh,[9],0%
same,%Inh,[10]; [21],0%
same,%Inh,[11],0%
same,%Inh,[12]; [21],25%
same,%Inh,[13],9%
same,%Inh,[14],0%
same,%Inh,[15],11%
same,%Inh,[16]; [21],15%
same,%Inh,[17]; [21],1%
same,%Inh,[18]; [21],0%
same,%Inh,[19]; [21],9%
same,%Inh,[20],0%
COC(=O)c1c(-c2ccccc2)c2cc(C(=O)O)ccc2c(=O)n1Cc1ccccc1,%Inh,[1]; [21],0%
same,%Inh,[2],0%
same,%Inh,[3]; [21],2%
same,%Inh,[4],0%
same,%Inh,[5],16%
same,%Inh,[6]; [21],0%
same,%Inh,[7]; [21],0%
same,%Inh,[8],0%
same,%Inh,[9],0%
same,%Inh,[10]; [21],0%
same,%Inh,[11],0%
same,%Inh,[12]; [21],0%
same,%Inh,[13],0%
same,%Inh,[14],0%
same,%Inh,[15],3%
same,%Inh,[16]; [21],0%
same,%Inh,[17]; [21],0%
same,%Inh,[18]; [21],0%
same,%Inh,[19]; [21],7%
same,%Inh,[20],3%
O=C(O)COc1ncnc2cc(-c3ccc4[nH]ncc4c3)sc12,%Inh,[1]; [21],0%
same,%Inh,[2],0%
same,%Inh,[3]; [21],15%
same,%Inh,[4],0%
same,%Inh,[5],24%
same,%Inh,[6]; [21],0%
same,%Inh,[7]; [21],0%
same,%Inh,[8],1%
same,%Inh,[9],3%
same,%Inh,[10]; [21],15%
same,%Inh,[11],5%
same,%Inh,[12]; [21],0%
same,%Inh,[13],7%
same,%Inh,[14],23%
same,%Inh,[15],1%
same,%Inh,[16]; [21],0%
same,%Inh,[17]; [21],0%
same,%Inh,[18]; [21],0%
same,%Inh,[19]; [21],0%
same,%Inh,[20],39%
